Assay outcomes (PubChem)
ADAM10 inh – inhibitors of human ADAM10; recombinant ADAM10, EDANS/DABCYL FRET peptide cleavage, 3 h; inhibition, % at 7 µM; O14672; hit rate 0.62% among 370,000;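 active = inhibition above a per-campaign cutoff equal to the mean of compounds falling between control-based bounds plus 3 SD, cut at about 20% in these data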;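 note: 0% = DMSO wells while the 100% control is not disclosed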
PLCg1 inh – inhibitors of human phospholipase C gamma1; inhibition, % at 12.2 µM; AID 720700; hit rate 0.84% among 370,000; purified PLC-gamma1, fluorogenic substrate, fluorescence; P19174; in the data active = inhibition above about 9.5%
PLC-beta3 inh – inhibitors of human phospholipase C beta3; Q01970; Purified PLC-beta3, fluorogenic substrate, fluorescence; inhibition, % at 12.2 µM; hit rate 0.18% among 370,000; in the data active = inhibition above about 11%;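 note: 0% = median of compound wells on plate and 100% = full blocker control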
Target sequence (Q01970 whole entry, looked up): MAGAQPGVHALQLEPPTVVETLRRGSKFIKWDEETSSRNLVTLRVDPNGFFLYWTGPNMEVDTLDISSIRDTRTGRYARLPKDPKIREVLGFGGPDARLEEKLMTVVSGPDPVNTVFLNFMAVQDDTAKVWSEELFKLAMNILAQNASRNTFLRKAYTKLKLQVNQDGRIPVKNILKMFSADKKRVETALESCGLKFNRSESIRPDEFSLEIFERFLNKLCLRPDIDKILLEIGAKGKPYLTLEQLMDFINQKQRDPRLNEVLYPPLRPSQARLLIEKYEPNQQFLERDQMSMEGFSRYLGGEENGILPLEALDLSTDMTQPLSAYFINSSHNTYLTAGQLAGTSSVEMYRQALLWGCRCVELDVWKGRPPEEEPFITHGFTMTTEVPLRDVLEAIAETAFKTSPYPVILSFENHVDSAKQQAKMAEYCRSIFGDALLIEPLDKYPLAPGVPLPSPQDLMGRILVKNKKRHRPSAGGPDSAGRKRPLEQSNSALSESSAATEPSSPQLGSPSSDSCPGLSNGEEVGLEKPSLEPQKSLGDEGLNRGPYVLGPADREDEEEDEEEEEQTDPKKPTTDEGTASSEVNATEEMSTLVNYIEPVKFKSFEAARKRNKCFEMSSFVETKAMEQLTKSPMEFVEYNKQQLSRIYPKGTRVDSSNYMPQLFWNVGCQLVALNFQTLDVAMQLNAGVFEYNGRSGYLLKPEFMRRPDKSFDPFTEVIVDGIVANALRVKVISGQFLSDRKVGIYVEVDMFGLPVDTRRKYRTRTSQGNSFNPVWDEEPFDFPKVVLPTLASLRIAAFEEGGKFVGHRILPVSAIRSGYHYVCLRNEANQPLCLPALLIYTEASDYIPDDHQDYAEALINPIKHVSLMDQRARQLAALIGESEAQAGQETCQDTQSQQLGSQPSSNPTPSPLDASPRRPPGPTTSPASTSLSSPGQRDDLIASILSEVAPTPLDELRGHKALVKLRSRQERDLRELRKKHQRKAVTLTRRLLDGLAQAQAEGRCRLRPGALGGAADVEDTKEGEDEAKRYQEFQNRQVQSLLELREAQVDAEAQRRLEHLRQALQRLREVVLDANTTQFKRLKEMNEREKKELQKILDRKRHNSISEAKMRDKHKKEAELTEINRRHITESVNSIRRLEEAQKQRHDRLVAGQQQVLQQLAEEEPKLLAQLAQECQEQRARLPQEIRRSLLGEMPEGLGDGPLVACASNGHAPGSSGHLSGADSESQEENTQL
ADAM17 inh – ADAM17 inhibition, QFRET primary screen; P78536; recombinant ADAM17, EDANS/DABCYL FRET peptide cleavage; inhibition, % at 6.95 µM; hit rate 0.83% among 370,000;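 active = inhibition above the mean of compounds lying between control limits plus 3 SD, set per campaign, cut at about 8.5% in these data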;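 note: 0% = DMSO-only wells as the low control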
KLK7 zymogen act – activators of human kallikrein-7 zymogen; P49862; purified proKLK7, EDANS-DABCYL substrate fluorescence; 100% is mature enzyme control, 0% vehicle; activation, % at 7 µM; hit rate 0.9% among 370,000; AID 652039;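 active = activation above the mean of all tested compounds plus 3 SD, computed per campaign excluding outliers beyond control limits, cut at about 13% in these data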
ADAM10 confirm – confirmation of inhibitors of human ADAM10. ADAM10 QFRET peptide cleavage, EDANS fluorescence. hit rate 1% among 2,100. inhibition, % at 6.95 µM. shares compounds with ADAM10 inh;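 active = inhibition above about 20% chosen separately for each screening run, limit read from the data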;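 note: 0% = DMSO wells and 100% = marimastat wells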
ADAM17 counter – counter-screen for ADAM10 exosite inhibitors: inhibitors of human ADAM17 | AID 743214 | hit rate 0.5% among 2,100 | shares compounds with ADAM10 inh | ADAM17 QFRET peptide cleavage, EDANS fluorescence | inhibition, % at 6.95 µM;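 active = mean triplicate inhibition above the solvent-only control wells' mean plus 3 SD, cut at about 12% in these data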;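 note: 0% = DMSO wells and 100% = marimastat wells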
An asterisk follows results filed as active; i = inactive; · = no result shown. Sampled rows, rich in hits. Any-hit rate of the full collection: about 2.9%.

SMILES | ADAM10 inh | PLCg1 inh | PLC-beta3 inh | ADAM17 inh | KLK7 zymogen act | ADAM10 confirm | ADAM17 counter
O=C(c1cccc(Cl)c1)N1CCC(=O)N([C@H](COCc2cccc(Cl)c2)Cc2ccccc2)CC1 | 20* | 3 | 2 | 7 | 0 | 4 | 1
O=C1/C(=C/c2cccs2)N=C(c2cccs2)N1Nc1ccccc1 | 25* | -9 | -12 | 5 | 0 | 8 | 2
CCCCNc1nc(-c2ccccc2)c(C(=O)OCC)cc1C#N | -59 | -232 | -294 | -19 | 0 | · | ·
CCCNC(=O)c1cc(C2CCCCN2S(=O)(=O)c2ccccc2)on1 (stereo not given) | 84* | 2 | 4 | 3 | -1 | 2 | 1
Cc1ccc(NC(=O)C(C)[n+]2ccccc2)cc1[N+](=O)[O-] (stereo not given) | 0 | 1 | 2 | -2 | 0 | · | ·
COc1ccc(-c2n[nH]c(C(F)(F)F)c2-c2cc3ccccc3o2)c(O)c1 | 22* | -18 | -31 | 4 | -2 | 21* | 10
CCC/C=N/Nc1nc2ccccc2s1 | 25* | -11 | -21 | 7 | -1 | 1 | -1
CC[N+](CC)(CC)C/C=C/CN1CCCCC1 | -8 | 1 | -1 | 1 | 1 | · | ·
O=c1[nH]c(C2CCN(S(=O)(=O)c3ccc(F)cc3)CC2)nc2c1nnn2Cc1ccc2c(c1)OCCO2 | 23* | 7 | -9 | 1 | 0 | 2 | 1
COCCN(CCOC)C(=O)c1cc2c(=O)n3ccccc3nc2s1 | i | -237 | -341 | -232 | 9 | · | ·
Cc1ccc(S(=O)(=O)NCC2CN(S(=O)(=O)c3ccc(C)cc3)c3ccccc3C(=O)N2c2ccc(F)cc2)cc1 (stereo not given) | 23* | 6 | 6 | 5 | · | 2 | 1
O=C1CCCN1c1ccc(S(=O)(=O)N2CCN(c3ccccc3)CC2)cc1 | -4 | -1 | 1 | -3 | 0 | · | ·
CN1C(=O)c2ccc(N3CCCC3)cc2C1=O | -51 | -228 | -354 | -13 | -34 | · | ·
CN(C(=O)c1cccc(NC(=O)Cc2ccc(NC(=O)C3CCN(S(=O)(=O)c4cccc([N+](=O)[O-])c4)CC3)cc2)c1)C1CCCC1 | 6 | -1 | -2 | 4 | 0 | · | ·
Cn1c(CNC(=O)CCNC(=O)c2ccc(F)c(F)c2)cc(=O)n(C)c1=O | -7 | -2 | -12 | -5 | 0 | · | ·
CCOc1ccc(N(CC(=O)Nc2ccc(OC)cc2)S(=O)(=O)c2c(C)noc2C)cc1 | 1 | 2 | 5 | 1 | 0 | · | ·
CC12C(=O)N(c3nccs3)C(=O)C1C1C=CC2C1 (stereo not given) | 0 | 2 | 3 | -1 | 0 | · | ·
Cc1ccc2c(c1)NC(=O)[C@@]1(C)[C@@H](c3ccccc3)[C@H]3COc4ccccc4[C@@H]3N1C2=O | 27* | -2 | -1 | 4 | 0 | 10 | 3
CN(C)C(=O)c1cccc(-c2cccc3nccn23)c1 | -258 | -89 | -134 | -81 | 2 | · | ·
Cc1cc(OCC(=O)N[C@@H](Cc2ccccc2)c2nc3ccccc3[nH]2)ccc1Cl | -5 | 1 | 0 | 0 | 0 | · | ·
O=S1(=O)CCN2C(c3ccco3)=CSC2=N1 | -3 | 2 | 3 | 2 | 0 | · | ·
CCOc1cccc(C(=O)Nc2ccc(N(CC)CC)cc2)c1 | 27* | -2 | -2 | -2 | 1 | 2 | 1
OC(CSc1c(Cl)cccc1Cl)CN1CCN(c2ccc(F)cc2)CC1 (stereo not given) | 21* | 15* | 8 | 11* | 0 | 2 | 1
O=C(CNC(=O)OCc1ccccc1)NC1CCCCCC1 | -2 | 2 | 2 | -1 | -1 | · | ·
CCOC(=O)[C@@H]1[C@H]2COc3ccc(Br)cc3[C@H]2N2C(=O)N(c3ccc(F)cc3)C(=O)[C@]12C | 25* | 1 | 3 | 4 | 0 | 5 | 2
SMILES | ADAM10 inh | PLCg1 inh | PLC-beta3 inh | ADAM17 inh | KLK7 zymogen act | ADAM10 confirm | ADAM17 counter
COc1cccc(CNS(=O)(=O)c2ccc3c(c2)NC(=O)CS3)c1 | -2 | 1 | -6 | -2 | 0 | · | ·
CC(C)CCNC(=O)c1onc(CSc2ccccn2)c1C(=O)NCCC(C)C | 20* | 3 | -3 | 6 | 0 | 4 | 1
COc1ccc(O)c(-c2c(-c3ccc(Cl)cc3)n[nH]c2C)c1 | 4 | -2 | 0 | 0 | 0 | · | ·
COC(=O)c1c(NC(=O)c2ccc(C(=O)c3ccccc3)cc2)sc2c1CC(C)(C)NC2(C)C | -12 | -79 | -104 | 0 | -1 | · | ·
Cc1cccc(OCC(=O)NNC(=O)c2cc3ccccc3oc2=O)c1 | 23* | 1 | -1 | 7 | 0 | 23* | 13*
Cc1ccccc1Cn1ccc(NC(=O)c2cnn3c2NC(c2ccccc2)CC3C(F)(F)F)n1 (stereo not given) | 21* | 6 | 5 | 5 | 0 | 4 | 1
CC(C)c1ccc(OCC(=O)NCc2ccccc2)cc1 | 78* | 1 | -1 | 0 | 0 | 0 | 0
COc1cc(NC(=O)C/C(C)=N/NC(=O)c2cccs2)c(OC)cc1Cl | 28* | 4 | 0 | 15* | 0 | 0 | 1
Cc1cccc(NC(=O)c2nc[nH]c2C(=O)N[C@@H](Cc2ccccc2)C(=O)OC(C)(C)C)c1 | 1 | 2 | 1 | -4 | -5 | · | ·
COC(=O)c1cc(NC(=O)Nc2cccc(Cl)c2)ccc1Cl | 20* | -1 | 2 | 8 | 0 | 6 | 1
COC(=O)[C@]12C[C@H](CC(=O)NCc3cccc4ccccc34)C(=O)N(Cc3ccccc3)C1=C[C@H](C(C)(C)C)O[C@@H]2C | 12 | 0 | 4 | 5 | 1 | · | ·
Cc1cccc(N2CCN(S(=O)(=O)c3ccc4c(c3)NC(=O)CS4)CC2)c1C | 23* | -4 | -8 | 8 | 0 | 8 | 2
COc1ccc2nc(NC(=O)C3CCN(S(=O)(=O)c4cnc[nH]4)CC3)sc2c1 | -6 | -1 | -3 | -5 | 0 | · | ·
CCCOc1ccc(N2C(=O)CC(S/C(N)=N/N=C(\C)c3cccs3)C2=O)cc1 (stereo not given) | 14 | 3 | 2 | -4 | 0 | · | ·
O=C(NC1CCCN(Cc2ccc(Cl)cc2)C1)c1cccc(F)c1 (stereo not given) | 82* | 1 | -1 | -2 | 0 | 1 | 0
FC(F)(F)c1ccc(-c2nc(=S)[nH][nH]2)cc1 | 25* | 4 | -6 | 3 | 0 | 1 | 2
O=C(Nc1cccc(F)c1)Nc1cccc(Cl)c1 | 23* | 2 | -1 | 4 | 0 | 1 | 0
